# Data from PMC7156710, “The Sox2 transcription factor binds RNA”.
# Columns and labels:
# Test in all cases: fluorescence anisotropy; 10 mM Tris-HEPES pH 7.5, 8% Ficoll, 0.05% NP-40, 135 mM KCl, 15 mM NaCl, 1 mM DTT, 0.1 mg/mL BSA; 2 nM DNA or 3 nM RNA; low values mean tight binding
# Conditions in all cases: protein: recombinant; tags: N-terminal His6 and thrombin site, not removed; label: 3' fluorescein; hairpin; structured_RNA
# [1] = biological target: Sox2-HMG (His6 retained) E78A (Homo sapiens, UniProt P48431 38-121, E78A)
# Sox2-HMG (His6 retained) E78A, sequence (P48431 other isoform, or with tags, fused parts or gaps E78A | E78A E78A): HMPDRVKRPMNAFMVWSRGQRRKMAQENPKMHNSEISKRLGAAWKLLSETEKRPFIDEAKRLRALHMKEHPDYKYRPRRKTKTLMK
# Outline: (§1)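 Alanine-substituted Sox2-HMG domains were made by site-directed mutagenesis and Ni-NTA purified with the His6 tag retained. They were titrated against 2 nM fluorescein-labeled DNA or 3 nM fluorescein-labeled RNA in Tris-HEPES pH 7.5 binding buffer for at least 1 h. Polarization was read on a CLARIOstar, with triplicate titrations each read three times. Dissociation constants were fit in Kaleidagraph and expressed as the mutant-to-wild-type ratio.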
# [2] = biological target: Sox2-HMG (His6 retained) S72A (Homo sapiens, UniProt P48431 38-121, S72A)
# Sox2-HMG (His6 retained) S72A, sequence (P48431 other isoform, or with tags, fused parts or gaps S72A | S72A S72A): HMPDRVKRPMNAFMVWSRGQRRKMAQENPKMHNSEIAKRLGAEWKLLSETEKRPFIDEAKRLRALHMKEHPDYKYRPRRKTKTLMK
# Outline: as §1
# [3] = biological target: Sox2-HMG (His6 retained) E104A (Homo sapiens, UniProt P48431 38-121, E104A)
# Sox2-HMG (His6 retained) E104A, sequence (P48431 other isoform, or with tags, fused parts or gaps E104A | E104A E104A): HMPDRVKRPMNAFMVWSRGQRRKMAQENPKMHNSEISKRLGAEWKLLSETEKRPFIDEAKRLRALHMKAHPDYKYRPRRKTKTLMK
# Outline: as §1
# [4] = biological target: Sox2-HMG (His6 retained) K58A (Homo sapiens, UniProt P48431 38-121, K58A)
# Sox2-HMG (His6 retained) K58A, sequence (P48431 other isoform, or with tags, fused parts or gaps K58A | K58A K58A): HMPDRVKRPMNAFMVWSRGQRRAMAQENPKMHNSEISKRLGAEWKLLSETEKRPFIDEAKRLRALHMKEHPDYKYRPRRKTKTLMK
# Outline: as §1
# [5] = biological target: Sox2-HMG (His6 retained) H67A (Homo sapiens, UniProt P48431 38-121, H67A)
# Sox2-HMG (His6 retained) H67A, sequence (P48431 other isoform, or with tags, fused parts or gaps H67A | H67A H67A): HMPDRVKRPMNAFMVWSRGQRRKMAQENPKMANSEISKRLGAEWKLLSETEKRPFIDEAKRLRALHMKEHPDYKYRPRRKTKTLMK
# Outline: as §1
# [6] = biological target: Sox2-HMG (His6 retained) K42A (Homo sapiens, UniProt P48431 38-121, K42A)
# Sox2-HMG (His6 retained) K42A, sequence (P48431 other isoform, or with tags, fused parts or gaps K42A | K42A K42A): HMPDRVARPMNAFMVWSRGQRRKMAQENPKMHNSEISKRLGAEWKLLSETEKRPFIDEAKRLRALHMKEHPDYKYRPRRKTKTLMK
# Outline: as §1
# [7] = biological target: Sox2-HMG (His6 retained) M45A (Homo sapiens, UniProt P48431 38-121, M45A)
# Sox2-HMG (His6 retained) M45A, sequence (P48431 other isoform, or with tags, fused parts or gaps M45A | M45A M45A): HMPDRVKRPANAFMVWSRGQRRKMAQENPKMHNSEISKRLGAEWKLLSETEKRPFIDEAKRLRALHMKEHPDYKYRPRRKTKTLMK
# Outline: as §1
# [8] = biological target: Sox2-HMG (His6 retained) N63A (Homo sapiens, UniProt P48431 38-121, N63A)
# Sox2-HMG (His6 retained) N63A, sequence (P48431 other isoform, or with tags, fused parts or gaps N63A | N63A N63A): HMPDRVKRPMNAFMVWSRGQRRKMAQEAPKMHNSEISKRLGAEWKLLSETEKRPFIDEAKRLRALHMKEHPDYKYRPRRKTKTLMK
# Outline: as §1
# [9] = biological target: Sox2-HMG (His6 retained) K115A (Homo sapiens, UniProt P48431 38-121, K115A)
# Sox2-HMG (His6 retained) K115A, sequence (P48431 other isoform, or with tags, fused parts or gaps K115A | K115A K115A): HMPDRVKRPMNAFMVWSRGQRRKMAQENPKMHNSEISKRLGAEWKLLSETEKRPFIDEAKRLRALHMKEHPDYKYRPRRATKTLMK
# Outline: as §1
# [10] = biological target: Sox2-HMG (His6 retained) E70A (Homo sapiens, UniProt P48431 38-121, E70A)
# Sox2-HMG (His6 retained) E70A, sequence (P48431 other isoform, or with tags, fused parts or gaps E70A | E70A E70A): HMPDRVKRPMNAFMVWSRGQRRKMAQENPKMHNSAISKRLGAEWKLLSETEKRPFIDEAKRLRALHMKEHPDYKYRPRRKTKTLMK
# Outline: as §1
# [11] = biological target: Sox2-HMG (His6 retained) K87A (Homo sapiens, UniProt P48431 38-121, K87A)
# Sox2-HMG (His6 retained) K87A, sequence (P48431 other isoform, or with tags, fused parts or gaps K87A | K87A K87A): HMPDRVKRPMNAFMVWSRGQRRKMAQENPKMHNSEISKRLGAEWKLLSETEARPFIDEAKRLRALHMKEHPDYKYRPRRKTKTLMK
# Outline: as §1
# [12] = biological target: Sox2-HMG (His6 retained) W79A (Homo sapiens, UniProt P48431 38-121, W79A)
# Sox2-HMG (His6 retained) W79A, sequence (P48431 other isoform, or with tags, fused parts or gaps W79A | W79A W79A): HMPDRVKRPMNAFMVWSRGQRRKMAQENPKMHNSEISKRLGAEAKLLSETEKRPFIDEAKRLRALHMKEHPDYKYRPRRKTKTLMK
# Outline: as §1
# [13] = biological target: Sox2-HMG (His6 retained) E62A (Homo sapiens, UniProt P48431 38-121, E62A)
# Sox2-HMG (His6 retained) E62A, sequence (P48431 other isoform, or with tags, fused parts or gaps E62A | E62A E62A): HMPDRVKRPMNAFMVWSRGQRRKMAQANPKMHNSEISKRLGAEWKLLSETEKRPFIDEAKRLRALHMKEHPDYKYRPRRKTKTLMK
# Outline: as §1
# [14] = biological target: Sox2-HMG (His6 retained) R114A (Homo sapiens, UniProt P48431 38-121, R114A)
# Outline: as §1
# [15] = biological target: Sox2-HMG (His6 retained) S69A (Homo sapiens, UniProt P48431 38-121, S69A)
# Sox2-HMG (His6 retained) S69A, sequence (P48431 other isoform, or with tags, fused parts or gaps S69A | S69A S69A): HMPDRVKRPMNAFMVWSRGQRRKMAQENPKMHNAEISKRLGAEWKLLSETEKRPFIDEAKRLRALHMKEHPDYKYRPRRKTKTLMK
# Outline: as §1
# [16] = biological target: Sox2-HMG (His6 retained) R96A (Homo sapiens, UniProt P48431 38-121, R96A)
# Sox2-HMG (His6 retained) R96A, sequence (P48431 other isoform, or with tags, fused parts or gaps R96A | R96A R96A): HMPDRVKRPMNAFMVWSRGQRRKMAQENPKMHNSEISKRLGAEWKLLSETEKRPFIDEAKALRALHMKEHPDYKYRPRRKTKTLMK
# Outline: as §1
# [17] = biological target: Sox2-HMG (His6 retained) R40A (Homo sapiens, UniProt P48431 38-121, R40A)
# Sox2-HMG (His6 retained) R40A, sequence (P48431 other isoform, or with tags, fused parts or gaps R40A | R40A R40A): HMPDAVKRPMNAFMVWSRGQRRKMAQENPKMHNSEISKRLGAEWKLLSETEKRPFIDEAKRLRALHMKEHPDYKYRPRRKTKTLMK
# Outline: as §1
# [18] = biological target: Sox2-HMG (His6 retained) W51A (Homo sapiens, UniProt P48431 38-121, W51A)
# Sox2-HMG (His6 retained) W51A, sequence (P48431 other isoform, or with tags, fused parts or gaps W51A | W51A W51A): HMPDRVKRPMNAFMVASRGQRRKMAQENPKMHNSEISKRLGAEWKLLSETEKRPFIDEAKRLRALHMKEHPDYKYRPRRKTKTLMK
# Outline: as §1
# [19] = biological target: Sox2-HMG (His6 retained) S83A (Homo sapiens, UniProt P48431 38-121, S83A)
# Sox2-HMG (His6 retained) S83A, sequence (P48431 other isoform, or with tags, fused parts or gaps S83A | S83A S83A): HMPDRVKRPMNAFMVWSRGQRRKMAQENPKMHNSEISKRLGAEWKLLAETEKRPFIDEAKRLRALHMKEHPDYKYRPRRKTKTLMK
# Outline: as §1
# [20] = biological target: Sox2-HMG (His6 retained) R111A (Homo sapiens, UniProt P48431 38-121, R111A)
# Sox2-HMG (His6 retained) R111A, sequence (P48431 other isoform, or with tags, fused parts or gaps R111A | R111A R111A): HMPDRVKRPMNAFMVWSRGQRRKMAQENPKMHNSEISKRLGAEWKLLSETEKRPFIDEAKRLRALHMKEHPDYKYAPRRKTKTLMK
# Outline: as §1
# [21] = biological target: Sox2-HMG (His6 retained) E84A (Homo sapiens, UniProt P48431 38-121, E84A)
# Sox2-HMG (His6 retained) E84A, sequence (P48431 other isoform, or with tags, fused parts or gaps E84A | E84A E84A): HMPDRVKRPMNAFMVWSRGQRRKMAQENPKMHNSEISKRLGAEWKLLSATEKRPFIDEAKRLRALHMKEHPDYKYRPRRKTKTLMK
# Outline: as §1
# [22] = biological target: Sox2-HMG (His6 retained) K95A (Homo sapiens, UniProt P48431 38-121, K95A)
# Sox2-HMG (His6 retained) K95A, sequence (P48431 other isoform, or with tags, fused parts or gaps K95A | K95A K95A): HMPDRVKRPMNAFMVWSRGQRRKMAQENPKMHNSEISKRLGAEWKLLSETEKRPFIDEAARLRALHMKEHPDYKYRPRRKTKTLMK
# Outline: as §1
# [23] = biological target: Sox2-HMG (His6 retained) F48A (Homo sapiens, UniProt P48431 38-121, F48A)
# Sox2-HMG (His6 retained) F48A, sequence (P48431 other isoform, or with tags, fused parts or gaps F48A | F48A F48A): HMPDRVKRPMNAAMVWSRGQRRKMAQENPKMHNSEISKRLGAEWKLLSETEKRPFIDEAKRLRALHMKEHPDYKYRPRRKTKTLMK
# Outline: as §1
# [24] = biological target: Sox2-HMG (His6 retained) R74A (Homo sapiens, UniProt P48431 38-121, R74A)
# Sox2-HMG (His6 retained) R74A, sequence (P48431 other isoform, or with tags, fused parts or gaps R74A | R74A R74A): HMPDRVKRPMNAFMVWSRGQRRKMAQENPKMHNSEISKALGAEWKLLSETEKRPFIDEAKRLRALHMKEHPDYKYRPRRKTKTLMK
# Outline: as §1
# [25] = biological target: Sox2-HMG (His6 retained) Q61A (Homo sapiens, UniProt P48431 38-121, Q61A)
# Sox2-HMG (His6 retained) Q61A, sequence (P48431 other isoform, or with tags, fused parts or gaps Q61A | Q61A Q61A): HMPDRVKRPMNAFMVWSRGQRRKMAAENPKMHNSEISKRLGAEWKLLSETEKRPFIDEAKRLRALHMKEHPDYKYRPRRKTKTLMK
# Outline: as §1
# [26] = biological target: Sox2-HMG (His6 retained) R88A (Homo sapiens, UniProt P48431 38-121, R88A)
# Sox2-HMG (His6 retained) R88A, sequence (P48431 other isoform, or with tags, fused parts or gaps R88A | R88A R88A): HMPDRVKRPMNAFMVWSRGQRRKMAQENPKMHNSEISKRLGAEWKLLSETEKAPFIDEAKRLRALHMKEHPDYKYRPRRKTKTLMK
# Outline: as §1
# [27] = biological target: Sox2-HMG (His6 retained) K73A (Homo sapiens, UniProt P48431 38-121, K73A)
# Sox2-HMG (His6 retained) K73A, sequence (P48431 other isoform, or with tags, fused parts or gaps K73A | K73A K73A): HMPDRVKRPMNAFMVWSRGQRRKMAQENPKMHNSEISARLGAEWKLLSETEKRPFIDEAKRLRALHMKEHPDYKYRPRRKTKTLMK
# Outline: as §1
# [28] = biological target: Sox2-HMG (His6 retained) E86A (Homo sapiens, UniProt P48431 38-121, E86A)
# Sox2-HMG (His6 retained) E86A, sequence (P48431 other isoform, or with tags, fused parts or gaps E86A | E86A E86A): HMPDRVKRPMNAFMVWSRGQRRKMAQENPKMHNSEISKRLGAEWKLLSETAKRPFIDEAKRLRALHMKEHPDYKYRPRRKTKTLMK
# Outline: as §1
# [29] = biological target: Sox2-HMG (His6 retained) R53A (Homo sapiens, UniProt P48431 38-121, R53A)
# Sox2-HMG (His6 retained) R53A, sequence (P48431 other isoform, or with tags, fused parts or gaps R53A | R53A R53A): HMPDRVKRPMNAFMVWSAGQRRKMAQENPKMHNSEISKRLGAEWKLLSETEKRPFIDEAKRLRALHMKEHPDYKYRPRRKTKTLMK
# Outline: as §1
# [30] = biological target: Sox2-HMG (His6 retained) R113A (Homo sapiens, UniProt P48431 38-121, R113A)
# Sox2-HMG (His6 retained) R113A, sequence (P48431 other isoform, or with tags, fused parts or gaps R113A | R113A R113A): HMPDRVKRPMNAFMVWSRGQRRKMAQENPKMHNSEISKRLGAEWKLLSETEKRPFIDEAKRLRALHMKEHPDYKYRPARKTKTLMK
# Outline: as §1
# [31] = biological target: Sox2-HMG (His6 retained) T85A (Homo sapiens, UniProt P48431 38-121, T85A)
# Sox2-HMG (His6 retained) T85A, sequence (P48431 other isoform, or with tags, fused parts or gaps T85A | T85A T85A): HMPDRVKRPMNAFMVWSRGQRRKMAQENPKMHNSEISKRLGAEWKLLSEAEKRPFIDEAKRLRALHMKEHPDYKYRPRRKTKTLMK
# Outline: as §1
# [32] = biological target: Sox2-HMG (His6 retained) M49A (Homo sapiens, UniProt P48431 38-121, M49A)
# Sox2-HMG (His6 retained) M49A, sequence (P48431 other isoform, or with tags, fused parts or gaps M49A | M49A M49A): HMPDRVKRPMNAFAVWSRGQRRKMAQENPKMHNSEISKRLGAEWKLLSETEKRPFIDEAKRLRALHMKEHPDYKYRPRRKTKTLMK
# Outline: as §1
# [33] = biological target: Sox2-HMG (His6 retained) R56A (Homo sapiens, UniProt P48431 38-121, R56A)
# Sox2-HMG (His6 retained) R56A, sequence (P48431 other isoform, or with tags, fused parts or gaps R56A | R56A R56A): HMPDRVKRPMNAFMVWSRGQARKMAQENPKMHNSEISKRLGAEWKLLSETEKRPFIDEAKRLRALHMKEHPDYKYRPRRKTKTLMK
# Outline: as §1
# [34] = biological target: Sox2-HMG (His6 retained) K80A (Homo sapiens, UniProt P48431 38-121, K80A)
# Sox2-HMG (His6 retained) K80A, sequence (P48431 other isoform, or with tags, fused parts or gaps K80A | K80A K80A): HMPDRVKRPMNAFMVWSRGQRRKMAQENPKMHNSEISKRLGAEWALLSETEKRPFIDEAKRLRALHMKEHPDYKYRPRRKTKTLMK
# Outline: as §1
# [35] = biological target: Sox2-HMG (His6 retained) Y110A (Homo sapiens, UniProt P48431 38-121, Y110A)
# Sox2-HMG (His6 retained) Y110A, sequence (P48431 other isoform, or with tags, fused parts or gaps Y110A | Y110A Y110A): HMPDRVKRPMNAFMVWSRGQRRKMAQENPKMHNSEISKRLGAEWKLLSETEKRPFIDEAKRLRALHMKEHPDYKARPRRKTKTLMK
# Outline: as §1
# [36] = biological target: Sox2-HMG (His6 retained) K103A (Homo sapiens, UniProt P48431 38-121, K103A)
# Sox2-HMG (His6 retained) K103A, sequence (P48431 other isoform, or with tags, fused parts or gaps K103A | K103A K103A): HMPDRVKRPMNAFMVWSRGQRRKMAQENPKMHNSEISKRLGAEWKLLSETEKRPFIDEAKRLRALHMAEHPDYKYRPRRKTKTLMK
# Outline: as §1
# [37] = biological target: Sox2-HMG (His6 retained) K109A (Homo sapiens, UniProt P48431 38-121, K109A)
# Sox2-HMG (His6 retained) K109A, sequence (P48431 other isoform, or with tags, fused parts or gaps K109A | K109A K109A): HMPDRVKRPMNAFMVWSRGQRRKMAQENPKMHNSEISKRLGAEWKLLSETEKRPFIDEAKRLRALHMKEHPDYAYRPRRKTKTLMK
# Outline: as §1
# [38] = biological target: Sox2-HMG (His6 retained) R43A (Homo sapiens, UniProt P48431 38-121, R43A)
# Sox2-HMG (His6 retained) R43A, sequence (P48431 other isoform, or with tags, fused parts or gaps R43A | R43A R43A): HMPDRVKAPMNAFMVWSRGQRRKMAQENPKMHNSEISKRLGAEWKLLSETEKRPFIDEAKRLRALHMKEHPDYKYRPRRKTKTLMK
# Outline: as §1
# [39] = biological target: Sox2-HMG (His6 retained) R57A (Homo sapiens, UniProt P48431 38-121, R57A)
# Sox2-HMG (His6 retained) R57A, sequence (P48431 other isoform, or with tags, fused parts or gaps R57A | R57A R57A): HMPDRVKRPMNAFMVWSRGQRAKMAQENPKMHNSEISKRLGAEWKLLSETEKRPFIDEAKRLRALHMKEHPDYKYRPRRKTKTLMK
# Outline: as §1
# [40] = biological target: Sox2-HMG (His6 retained) R98A (Homo sapiens, UniProt P48431 38-121, R98A)
# Sox2-HMG (His6 retained) R98A, sequence (P48431 other isoform, or with tags, fused parts or gaps R98A | R98A R98A): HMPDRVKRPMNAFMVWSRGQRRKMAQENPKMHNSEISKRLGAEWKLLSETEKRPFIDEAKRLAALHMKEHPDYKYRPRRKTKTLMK
# Outline: as §1
# [41] = biological target: Sox2-HMG (His6 retained) N68A (Homo sapiens, UniProt P48431 38-121, N68A)
# Sox2-HMG (His6 retained) N68A, sequence (P48431 other isoform, or with tags, fused parts or gaps N68A | N68A N68A): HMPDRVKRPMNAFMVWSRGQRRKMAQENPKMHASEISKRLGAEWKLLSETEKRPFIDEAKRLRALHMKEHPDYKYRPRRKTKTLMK
# Outline: as §1
# [42] = biological target: Sox2-HMG (His6 retained) P112A (Homo sapiens, UniProt P48431 38-121, P112A)
# Sox2-HMG (His6 retained) P112A, sequence (P48431 other isoform, or with tags, fused parts or gaps P112A | P112A P112A): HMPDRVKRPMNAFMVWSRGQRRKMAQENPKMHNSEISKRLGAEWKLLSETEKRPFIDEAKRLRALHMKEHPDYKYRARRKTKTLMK
# Outline: as §1
# [43] = biological target: Sox2-HMG (His6 retained) N46A (Homo sapiens, UniProt P48431 38-121, N46A)
# Sox2-HMG (His6 retained) N46A, sequence (P48431 other isoform, or with tags, fused parts or gaps N46A | N46A N46A): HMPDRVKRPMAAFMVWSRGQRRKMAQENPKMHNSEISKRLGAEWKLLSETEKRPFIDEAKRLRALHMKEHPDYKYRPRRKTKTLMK
# Outline: as §1
# [44] = biological target: Sox2-HMG (His6 retained) K65A (Homo sapiens, UniProt P48431 38-121, K65A)
# Sox2-HMG (His6 retained) K65A, sequence (P48431 other isoform, or with tags, fused parts or gaps K65A | K65A K65A): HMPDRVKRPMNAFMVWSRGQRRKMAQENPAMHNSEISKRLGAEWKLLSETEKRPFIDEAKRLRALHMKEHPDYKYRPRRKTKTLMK
# Outline: as §1
# [45] = biological target: Sox2-HMG (His6 retained) H101A (Homo sapiens, UniProt P48431 38-121, H101A)
# Sox2-HMG (His6 retained) H101A, sequence (P48431 other isoform, or with tags, fused parts or gaps H101A | H101A H101A): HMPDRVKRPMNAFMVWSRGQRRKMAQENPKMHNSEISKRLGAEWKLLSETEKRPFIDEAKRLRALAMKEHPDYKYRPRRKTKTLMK
# Outline: as §1
# [46] = biological target: Sox2-HMG (His6 retained) P64A (Homo sapiens, UniProt P48431 38-121, P64A)
# Sox2-HMG (His6 retained) P64A, sequence (P48431 other isoform, or with tags, fused parts or gaps P64A | P64A P64A): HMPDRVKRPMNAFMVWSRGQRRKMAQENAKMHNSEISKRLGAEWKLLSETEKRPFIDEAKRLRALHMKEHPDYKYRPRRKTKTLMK
# Outline: as §1
# [47] = biological target: Sox2-HMG (His6 retained) M66A (Homo sapiens, UniProt P48431 38-121, M66A)
# Outline: as §1
# [48] = biological target: Sox2-HMG (His6 retained) H105A (Homo sapiens, UniProt P48431 38-121, H105A)
# Sox2-HMG (His6 retained) H105A, sequence (P48431 other isoform, or with tags, fused parts or gaps H105A | H105A H105A): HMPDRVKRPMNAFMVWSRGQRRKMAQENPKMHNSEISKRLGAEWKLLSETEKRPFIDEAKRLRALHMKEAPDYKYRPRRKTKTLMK
# Outline: as §1
sequence,measurement,setting,value
GGUCUUAAGGUGCGGGCGAAAGUCUGUACCUCUGGGACC,binding signal,[1],0.9 ± 0.5 Kd(mutant)/Kd(WT)
same,binding signal,[2],1 ± 0.6 Kd(mutant)/Kd(WT)
same,binding signal,[3],1 ± 0.5 Kd(mutant)/Kd(WT)
same,binding signal,[4],0.8 ± 0.4 Kd(mutant)/Kd(WT)
same,binding signal,[5],3.7 ± 1.7 Kd(mutant)/Kd(WT)
same,binding signal,[6],7.9 ± 2.7 Kd(mutant)/Kd(WT)
same,binding signal,[7],0.9 ± 0.5 Kd(mutant)/Kd(WT)
same,binding signal,[8],1.3 ± 0.2 Kd(mutant)/Kd(WT)
same,binding signal,[9],3.6 ± 1.4 Kd(mutant)/Kd(WT)
same,binding signal,[10],1.2 ± 0.4 Kd(mutant)/Kd(WT)
same,binding signal,[11],4.1 ± 1.4 Kd(mutant)/Kd(WT)
same,binding signal,[12],50 ± 19 Kd(mutant)/Kd(WT)
same,binding signal,[13],1.6 ± 0.8 Kd(mutant)/Kd(WT)
same,binding signal,[14],9.2 ± 2.3 Kd(mutant)/Kd(WT)
same,binding signal,[15],1.6 ± 0.5 Kd(mutant)/Kd(WT)
same,binding signal,[16],0.8 ± 0.3 Kd(mutant)/Kd(WT)
same,binding signal,[17],2.7 ± 0.3 Kd(mutant)/Kd(WT)
same,binding signal,[18],78 ± 13 Kd(mutant)/Kd(WT)
same,binding signal,[19],1.8 ± 0.6 Kd(mutant)/Kd(WT)
same,binding signal,[20],2.2 ± 1.2 Kd(mutant)/Kd(WT)
same,binding signal,[21],0.9 ± 0.5 Kd(mutant)/Kd(WT)
same,binding signal,[22],3.2 ± 1.2 Kd(mutant)/Kd(WT)
same,binding signal,[23],16 ± 2 Kd(mutant)/Kd(WT)
same,binding signal,[24],0.9 ± 0.5 Kd(mutant)/Kd(WT)
same,binding signal,[25],0.8 ± 0.5 Kd(mutant)/Kd(WT)
same,binding signal,[26],0.7 ± 0.2 Kd(mutant)/Kd(WT)
same,binding signal,[27],6.9 ± 0.2 Kd(mutant)/Kd(WT)
same,binding signal,[28],0.9 ± 0.6 Kd(mutant)/Kd(WT)
same,binding signal,[29],1.7 ± 0.6 Kd(mutant)/Kd(WT)
same,binding signal,[30],3.1 ± 1.3 Kd(mutant)/Kd(WT)
same,binding signal,[31],0.9 ± 0.3 Kd(mutant)/Kd(WT)
same,binding signal,[32],0.7 ± 0.4 Kd(mutant)/Kd(WT)
same,binding signal,[33],3 ± 0.3 Kd(mutant)/Kd(WT)
same,binding signal,[34],40 ± 15 Kd(mutant)/Kd(WT)
same,binding signal,[35],1.7 ± 0.6 Kd(mutant)/Kd(WT)
same,binding signal,[36],2.5 ± 1.1 Kd(mutant)/Kd(WT)
same,binding signal,[37],7.4 ± 2.5 Kd(mutant)/Kd(WT)
same,binding signal,[38],2.8 ± 0.6 Kd(mutant)/Kd(WT)
same,binding signal,[39],1.3 ± 0.5 Kd(mutant)/Kd(WT)
same,binding signal,[40],5.5 ± 1.9 Kd(mutant)/Kd(WT)
same,binding signal,[41],1 ± 0.1 Kd(mutant)/Kd(WT)
same,binding signal,[42],1.8 ± 0.8 Kd(mutant)/Kd(WT)
same,binding signal,[43],3.5 ± 1.1 Kd(mutant)/Kd(WT)
same,binding signal,[44],2.6 ± 0.7 Kd(mutant)/Kd(WT)
same,binding signal,[45],2.2 ± 0.9 Kd(mutant)/Kd(WT)
same,binding signal,[46],2 ± 0.7 Kd(mutant)/Kd(WT)
same,binding signal,[47],1.3 ± 0.5 Kd(mutant)/Kd(WT)
same,binding signal,[48],2 ± 1 Kd(mutant)/Kd(WT)
